Bioassay records (PubChem BioAssay)
Most compounds without a hit are left out; they make up all but 3% or so of the library.
ROMK mod = ROMK potassium channel modulators, primary screen, cell-based, thallium flux, MLSMR library. 130,000 tested, 2% active. AID 1918, 2009. Tet-inducible ROMK, thallium flux fluorescence; actives lie on both sides. B-score at 10 µM;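 active means signal ratio slope over the read window, or its plate-corrected B-score, at least 3 SD from the plate mean, either direction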;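 further: B-score of the F/F0 ratio slope over 7 to 12 s after thallium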
Target sequence (P48048 whole entry, looked up): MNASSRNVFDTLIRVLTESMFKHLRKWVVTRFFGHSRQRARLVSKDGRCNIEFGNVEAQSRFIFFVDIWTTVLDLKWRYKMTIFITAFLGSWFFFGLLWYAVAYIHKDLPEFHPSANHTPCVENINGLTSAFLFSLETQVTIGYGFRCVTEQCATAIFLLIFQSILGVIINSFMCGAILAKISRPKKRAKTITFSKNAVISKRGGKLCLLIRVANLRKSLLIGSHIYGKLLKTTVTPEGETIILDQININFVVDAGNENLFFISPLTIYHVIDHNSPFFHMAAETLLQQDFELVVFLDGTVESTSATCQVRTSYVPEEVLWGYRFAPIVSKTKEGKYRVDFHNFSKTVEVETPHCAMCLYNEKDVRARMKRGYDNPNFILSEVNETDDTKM
SDO1 yeast rescue = growth rescue of sdo1-depleted yeast, primary screen, S. cerevisiae, bone marrow failure model; S. cerevisiae sdo1-depleted JHY4D growth rescue, OD600 30 h; active compounds read high; pdr5 snq2 efflux-pump mutant strain; z-score at 10 µM; 140,000 tested, 0.21% active;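 active means z-score above 3 at both the 24 hr and the 30 hr optical density reads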;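 further: z-score against mean and SD of all compound wells on the same plate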
Measles CPE = compounds protecting cells from measles virus cytopathic effect, primary screen, measles RdRp inhibitor project, single point, MLSMR library, absorbance | Measles virus-infected cells, CPE protection | protection (pct of control), % at 4 µM | 140,000 tested, 1.5% active | AID 841, 2007; in the data active means protection mostly above about 24%, no sharp cut-off; inactive means mostly below about 26%
Insulin prom inh = inhibitors of insulin promoter-driven GFP, primary screen, imaging, TRM-6 cells (human fetal islet line), eGFP reporter, cell count. inhibition, % at 2 µM. 130,000 tested, 0.9% active. reporter expression induced with tamoxifen;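 active means inhibition above the mean plus 3 SD, with well images judged a real hit on visual review, cut at about 60% in these data, passing the limit was not always enough; inconclusive means inhibition over the cutoff but images rejected on review; inactive means inhibition not above the cutoff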
SDO1 rescue DR = SDO1-depleted yeast growth rescue, concentration-response, diseases of bone marrow failure, JHY4D, OD600. OD recovery (test concentration not listed). shares compounds with SDO1 yeast rescue. 440 tested, 44% active. S. cerevisiae JHY4D (SDO1-depleted) growth rescue, 30 h; active compounds read high; efflux-deficient strain, SNQ2 and PDR5 mutated;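 active means yeast growth recovered at 30 hours, either rising with dose fitted slope above 0.001 or with average optical density gain above 0.07, some results past the limit were not filed as active; inactive means growth falling with dose or no effect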;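 further: gain in OD600 from 0 h to 30 h averaged across all seven doses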
ROMK hit retest = ROMK channel modulator hit retest, confirmation, cell-based, thallium flux, duplicate, resupplied hits. shares compounds with ROMK mod. fluorescence ratio; active compounds read low. normalized thallium flux (F/F0 slope) at 10 µM. 3,000 tested, 54% active;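 active means Flux at 10 µM at least 3 SD below or above vehicle control mean in one or both replicates; inconclusive means no clear call, values can overlap the other calls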
* marks the source's active call; other numbers are inactive results; ? = inconclusive; nt = not tested or not shown.

SMILES	ROMK mod	SDO1 yeast rescue	Measles CPE	Insulin prom inh	ROMK hit retest	others
Cc1cccc(N2C(=O)NC(=O)/C(=C\c3cc(C)n(-c4sc5c(c4C#N)CCCC5)c3C)C2=O)c1C	nt	-0.25	7	nt	nt
O=C1NC(=O)N(c2ccc3c(c2)OCO3)C(=O)/C1=C\c1ccc(N2CCCCC2)o1	nt	0.19	2	nt	0.052*
Clc1ccc(OCC#CCN2CCCC2)cc1	-0.77	nt	nt	nt	nt
O=C(NCCCn1ccnc1)C(Cl)(Cl)Cl	0.53	nt	nt	42	nt
CC(=O)Nc1ccccc1C(=O)OCc1ccc(F)cc1	0.0069	nt	nt	nt	nt
Cc1ccc(C2=NN(CCC(=O)N3CCC4(CC3)OCCO4)C(=O)CC2)cc1	-0.41	nt	nt	nt	nt
c1ccc2c(c1)CC1CNCc3cccc(c31)S2 (stereo unspecified)	-2.8*	-0.7	4	-55	0.054*
O=C1NC(=O)N(Cc2ccccc2Cl)C(=O)/C1=C/N1CCOCC1	nt	-0.11	22	0	0.06*
C=C(COC(=O)CCC(=O)O)CC1CC(O)[C@]2(C)OC3CC4OC5C[C@]6(C)O[C@]7(C)CCC8OC9C[C@]%10(C)OC%11C(C)=CC(=O)OC%11CC%10OC9C[C@@H](C)C8OC7CC6O[C@]5(C)C/C=C\C4OC3CC2O1 (stereo partly specified)	nt	nt	nt	nt	0.081
O=P(C(c1ccc2c(c1)OCO2)N1CCOCC1)(N1CCOCC1)N1CCOCC1 (stereo unspecified)	-0.18	0.71	5	0	nt
Cc1ccc(-c2cc(-c3ccc(C)cc3)[n+](C)o2)cc1	0.12	-0.64	10	79*	nt
Cc1oc(-c2ccccc2Cl)nc1CN1C(=O)CN=C(c2ccccc2)c2ccccc21	-2.8*	-0.85	4	-51	0.058*
CC1=NN(c2ccccc2)C(=O)/C1=C/c1c(O)[nH]c(=S)[nH]c1=O	nt	0.47	21	12	nt
CN1C(=O)C(=Cc2ccccc2Oc2ccc(Cl)c(F)c2)C(=O)N(C)C1=O	nt	-0.34	4	-54	nt
Cn1c(=O)cc(SCC(=O)N2CCC3(CC2)OCCO3)c2ccccc21	nt	3.4*	1	nt	nt	SDO1 rescue DR=0.071*
CCOC(=O)c1c(-n2c(C)cc(C=C3C(=O)NC(=O)NC3=O)c2C)sc2c1CCCC2	-4.7*	0.24	4	47	?
CN(C)c1ccc(N=Cc2c(O)n(CCC3=CCCCC3)c(=O)[nH]c2=O)cc1	-2.7	-0.49	15	21	nt
CO[C@H]1[C@@H](OC)CC(OC2OC(CO)C(O)C(O)C2O)/C(=C\C#N)[C@@H]1O (stereo partly specified)	1.4	0.9	6	5	nt
O=C1NC(=O)C(=Cc2ccccc2Oc2ccc(F)cc2)C(=O)N1	3.3*	nt	nt	50	nt
Cn1c(=O)cc(OCC(=O)N2CCC3(CC2)OCCO3)c2ccccc21	nt	0.93	7	-19	nt
CCOc1ccc(N2C(=O)NC(=O)/C(=C/c3cnc(SC)nc3)C2=O)cc1	0.22	nt	nt	nt	nt
CCN(CC)c1ccc(CNCCc2ccc(F)cc2)cc1	-2.8*	nt	nt	nt	0.054*
CN1CCc2nc(N)c(C#N)c(-c3ccccc3)c2C1	nt	0.95	13	4	nt
CCN(CC)c1ccc(N=Cc2c(O)n(CCC3=CCCCC3)c(=O)[nH]c2=O)cc1	-7.1*	0.6	11	64	0.037*
Cc1cccc(NC(=O)C(C)N2CC=C(c3ccccc3)CC2)c1 (stereo unspecified)	-0.18	nt	nt	nt	nt
SMILES	ROMK mod	SDO1 yeast rescue	Measles CPE	Insulin prom inh	ROMK hit retest	others
CN1C(=O)C(=Cc2ccc(N3CCCCCC3)o2)C(=O)N(C)C1=S	nt	-0.86	6	nt	nt
CNC(=S)NC1CC2CCCC(C1)N2CC(C)C (stereo unspecified)	nt	1.5	13	30	nt
CC(C)(C)N(NC(=O)c1ccccc1)C(=O)c1ccccc1	nt	1.1	34	-25	nt
O=c1[nH]sc2cc(F)ccc12	-7.6*	nt	nt	-6	0.054*
CCCN(CC#CCOc1ccc(OC)cc1)CCC	nt	0.15	37*	43	nt
CCCCn1c(O)c(C(CC)=NCc2ccc(F)cc2)c(=O)[nH]c1=O	nt	-2.2	9	83*	nt
CN(C)c1cc(N)c2c(n1)CCC2 (tested in a mixture with another compound)	nt	-0.22	5	-33	nt
COc1ccc(CCC(C)NCCc2ccccc2)cc1 (stereo unspecified)	-3.9*	-0.2	6	16	0.062*
CCCCn1c(C)c(C(=O)OCC)c2c(CN3CCOCC3)c(O)ccc21	-2.3*	-0.05	12	21	0.066*
CCC(=O)N1N=C2C3CCN(CC3)C2C1c1ccc(C)cc1 (stereo unspecified)	0.92	1	5	22	nt
CCOC(=O)c1c(C)n(Cc2ccco2)c2ccc(O)cc12	nt	-0.56	29	31	nt
COC(=O)C1=CO[C@@H](C)[C@@H]2CN3CC[C@]4(C(=O)Nc5ccccc54)[C@@H]3C[C@H]12	0.7	-0.69	28	5	nt
CCCC(CCC)C(=O)OC[N+](C)(C)CCOC(=O)C(O)(c1ccccc1)C1CCCC1 (stereo unspecified)	-2.6	nt	nt	17	nt
CCCCN1C(=O)/C(=C\c2ccco2)C(=O)N(CCc2ccccc2)C1=O	nt	10*	5	-38	nt	SDO1 rescue DR=0.066
Cc1ccc(OCCSC2=NN2c2cc(C)nc(N)n2)cc1	1.5	nt	nt	nt	nt
CN1CCc2nc3sc(C#N)c(N)c3c(-c3cccs3)c2C1	3	1.1	4	38	?
CCC(C)c1ccc(N2C(=O)NC(=O)/C(=C/c3cccn3CCOc3ccc(C)cc3)C2=O)cc1 (stereo unspecified)	nt	0.7	10	nt	0.047*
CCCN1C2CCCC1CC(NC(C)=O)C2 (stereo unspecified)	0.46	0.86	49*	-50	nt
CCOc1ccc(-c2c(C)n(-c3ccc(OCC)cc3)c3[n+]2CCCCC3)cc1	nt	nt	nt	nt	0.043*
CC1SC2(CN3CCC2CC3)NC1=O (stereo unspecified)	0.21	0.65	29	nt	nt
COc1ccc(NC(=S)NC(NC(=O)CF)C(Cl)(Cl)Cl)cc1[N+](=O)[O-] (stereo unspecified)	-0.74	nt	nt	-17	nt
CCn1c(O)c(/C=N/NC(=O)c2ccccc2)c(=O)n(CC)c1=S	nt	nt	nt	nt	0.056*
Cn1c(O)c(/C=C/C=Nc2ccccc2)c(=O)n(C)c1=S	nt	-0.39	8	nt	0.046*
Cc1ccccc1N1C(=O)NC(=O)/C(=C\c2cc(Br)c(N3CCOCC3)o2)C1=O	nt	-0.69	7	nt	0.025*
COc1ccc(CCNC2CCCCC2)cc1	-0.47	nt	nt	nt	nt
Cc1c(C(c2ccc(O)cc2)c2c(O)c3ccccc3oc2=O)c(=O)n(-c2ccccc2)n1C (stereo unspecified)	-0.12	3.4*	25	7	nt	SDO1 rescue DR=0.039
CN1C(=O)C(=Cc2ccc(-c3cccc(Cl)c3)o2)C(=O)N(C)C1=O	-1.1	-0.17	20*	44	nt
